# Screening results (PubChem)
# Tg IFNy HTS: inhibitors of Toxoplasma gondii growth with IFN-gamma | Toxoplasma gondii growth in IFN-gamma-treated host cells; active compounds read low | activity change, negative = inhibition, % (concentration not given with the values) | hit rate 3.8% among 69,000 | AID 1259416; in the data active means activity change below about -70%, passing the limit was not always enough;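 further: host cells are HeLa cells infected with Toxoplasma gondii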
# Numbers without * were called inactive; ! = a repeat was not active. The entries come from a sample that favours hits as a whole.
SMILES,Tg IFNy HTS
CN(C)CCNC(=O)c1cc(-c2cnc(NCc3ccccc3)nc2)cn1C,-36.5
CCCCOc1ccc(-c2cc3c(=O)n(Cc4nc(-c5ccccc5OCC)oc4C)ccn3n2)cc1,20.5
Cc1ccc(S(=O)(=O)Nc2ccc3c(c2)C(=O)N([C@H](C)CO)C[C@H](C)[C@@H](CN(C)S(=O)(=O)c2cccs2)OCCCC[C@H](C)O3)cc1,-121.9*
NC(=O)N1CCO[C@]2(CCC[C@H]2COCc2nccs2)C1,-7.0
C[C@H]1CCCCO[C@H](CN(C)C(=O)C2CCCCC2)[C@@H](C)CN([C@@H](C)CO)C(=O)c2cc(NS(=O)(=O)c3ccccc3)ccc2O1,-32.8
CCN1c2cc(C)ccc2-n2cccc2C12CCN(C(=O)Nc1cccc(Cl)c1)CC2,-82.5*
CCOc1ccc2nc(SCC(=O)c3ccc4c(c3)OCCO4)c(C#N)cc2c1,-49.7
Cc1cc(C)cc(C(=O)NCCc2csc(-c3cccc(F)c3)n2)c1,-53.0
CN(C)Cc1cc(=O)n2c(n1)CN(Cc1cccs1)CCC2,-1.9
COC(=O)c1cnc(NN2C(=O)CCC2=O)nc1C(F)(F)F,65.3
CC(=O)Nc1cccc(C(=O)N(Cc2ccsc2)CC(C)C)c1,-79.4*
COc1ccccc1NC(=O)N1CCC2(CC1)Nc1cc(F)ccc1-n1cccc12,427.9
C#C[C@]1(OC(C)=O)CCC2C3CCC4=CC(=O)CC[C@@H]4C3CC[C@@]21C (stereo partly drawn),-82.5*!
Cc1nnsc1-c1nc(-c2ccc(Cl)s2)cs1,-84.9*
CCc1ccc(NC(=O)Cn2ncc3c(N4CCCCCC4)ncnc32)cc1,-34.5
O=C(CC1CCCC1)NCc1nnc(-c2nccc3ccccc23)o1,6.4
Cc1cnc(C)c(-c2cc(N)nc3[nH]ccc23)n1,195.9
Cc1ccccc1-c1nc(Cn2c(=O)cc(C(=O)N3CCCCC3)c3ccccc32)c(C)o1,4.2
CCS(=O)(=O)N1CC(C(=O)NCC2CC2)C2(CCOCC2)C1 (stereo not drawn),64.9
CCc1ccc(NC(=O)c2nc(Nc3ccccc3)c3ccccc3n2)cc1,-5.9
Cc1nc(-c2ccc(F)cc2)nc2c1CCN(c1cnccn1)CC2,2.5
Cc1oc(-c2cccs2)nc1CN1CCCC(c2ccccc2)C1 (stereo not drawn),0.1
COc1ccc(-c2ccc(=O)[nH]n2)cc1,-114.9*
CC(C)Cc1noc(C(C)NC2CCN(c3ccc4c(c3)OCO4)CC2)n1 (stereo not drawn),-1.6
COc1cccc(CNC(=O)c2nc(Nc3ccc(F)cc3)c3ccccc3n2)c1,21.6
SMILES,Tg IFNy HTS
Cc1ccccc1-c1nc(CN2C(=O)CSc3ccc(S(=O)(=O)N4CCCC4)cc32)c(C)o1,-80.3*
CC(=O)N1CCCc2sc(C(=O)N3CCC(N(C)C)CC3)nc21,-31.6
COC[C@H]1CN(C)C[C@]12CCN(C(=O)CC1Cc3ccccc3C1)C2,-1.7
COc1cccc(NC(=O)CC2NCCNC2=O)c1 (stereo not drawn),46.2
CN1CCN(CCCN(C)CC(C)(C)c2ccc(Cl)cc2)CC1,-9.2
Cc1cccc(Nc2ccc(C3CCCN(CC(=O)Nc4nc(C)c(C)s4)C3)nc2)n1 (stereo not drawn),-3.5
c1ccc2c(c1)nc1c2ccc2[nH]onc21,-2.2
Cc1c2n(c3ccccc13)CC/C2=N/OC(=O)c1ccc(Cl)cc1Cl,2.1
CC(C)n1cnc(C2CN(S(C)(=O)=O)c3ccc(C(=O)N4CCC(N(C)C)CC4)cc32)n1 (stereo not drawn),69.5
CCc1ccc2c(c1)cc(S(=O)(=O)c1ccccc1)c(=O)n2CC(=O)NC(C)C,-38.5
Cc1cc(C)cc(C(=O)N2CCN(S(=O)(=O)c3cc4c5c(c3)CCC(=O)N5CCC4)CC2)c1,-20.8
CC(C)CNC(=O)c1cc2c(s1)CCN2C(=O)C1CC1,-2.9
Cc1nc(-c2cc(C(=O)CCN3CCOCC3)c3ccccn23)cn1C,-33.7
Cn1ccnc1-c1nc(NCCN2CCOCC2)ncc1-c1cccs1,4.6
COc1ccc2c(c1)OCC(Cc1ccc(OC)c(OC(C)=O)c1)C2=O (stereo not drawn),-84.0*
O=S1(=O)c2ccccc2O[C@H]2CCN(Cc3ccc(Cl)cc3)CC[C@H]2N1CC1CC1,-88.9*
CC(=O)N1[C@H](CN2CCCC2)C[C@H]2CN(Cc3ccc(C)o3)CC[C@H]21,-79.9*
COc1ccc(Cn2c(-c3ccncc3)n[nH]c2=O)cc1,-3.8
CCOc1ccc(-c2nc(CN(c3ccccc3C)S(=O)(=O)c3cccs3)c(C)o2)cc1,-59.7
CC(C)Oc1ccc(C(CCN)c2ccccc2)cc1 (stereo not drawn),15.9
C=CC(=O)Nc1cc2c(Nc3ccc(F)c(Cl)c3)ncnc2cc1C#CC(C)(C)N1CCN(C)CC1,-71.8*
CCOc1ccc(-c2nc3c(s2)CN(S(=O)(=O)c2ccc(F)cc2)CC3)cc1,43.2
CN(Cc1cccnc1)C1CCN(C(=O)c2ccccn2)C(C(=O)O)C1 (stereo not drawn),-74.0*
CCc1ccccc1NC(=O)Cn1ncc2c(N3CCN(c4ccccn4)CC3)ncnc21,-56.5
O=C(Cn1c(=O)c(S(=O)(=O)c2ccccc2)cc2ccccc21)NCc1ccco1,26.0
SMILES,Tg IFNy HTS
COc1ccccc1NC(=O)c1cncc(NS(=O)(=O)c2ccc(Br)cc2)c1,24.9
O=C(c1cn2c(n1)CSCC2)N1CCN(c2ccccn2)CC1,36.8
Cc1oc(-c2ccc(OC(C)C)cc2)nc1Cn1nnc(C(=O)Nc2ccc(F)cc2F)c1C,-109.6*
COc1ccc(C)cc1NC(=O)Cn1ncc2c(N3CCCCCC3)ncnc21,-90.8*
O=C(Nc1cnn(C23CC4CC(CC(C4)C2)C3)c1)C1CC(c2c(F)cccc2Cl)=NO1 (stereo not drawn),-83.6*
O=C(Cn1ncc2c(N3CCN(c4ccccn4)CC3)ncnc21)NCc1cccnc1,11.2
COc1ccccc1OCc1cc(C(=O)N(C)Cc2cc(C)no2)no1,-9.5
O=C1SCCc2c1n(Cc1ccccc1)c1ccccc21,23.0
CCCc1ccc(C(=O)N2CCCC(O)(CN(C)C)C2)cc1 (stereo not drawn),1.3
Cn1cnc2c1C(C(=O)O)CN(C(=O)c1ccc3c(c1)OCO3)C2 (stereo not drawn),11.0
COc1ccc(-c2cc3c(C)nc(N)nc3n(C3CCC(OCCO)CC3)c2=O)cn1 (stereo not drawn),-82.9*
COC(=O)C1=C(C)NC(C)=C(C(=O)OCCCN2CCC(c3ccccc3)(c3ccccc3)CC2)[C@@H]1c1cccc([N+](=O)[O-])c1,-87.1*
O=C(NCCc1csc(-c2ccc(Cl)cc2)n1)c1ccc(C(F)(F)F)cc1,-44.3
CN1CC2(CCCN(Cc3ccc(F)c(C(F)(F)F)c3)C2)OC1=O (stereo not drawn),-56.8
O=C(CN1C(=O)CCc2cc(S(=O)(=O)N3CCCC3)ccc21)Nc1cccc(Cl)c1,-102.6*
COc1ccc(CNCc2nnc(-c3ccc(C)n3C)o2)c(OC)c1,4.2
C[C@H](CO)N1C[C@H](C)[C@@H](CN(C)C(=O)Nc2ccc(C(F)(F)F)cc2)OCCCC[C@H](C)Oc2ccc(NS(=O)(=O)c3cn(C)cn3)cc2C1=O,143.5
Cc1cccc(-n2c(CCc3nc4ccccc4[nH]3)n[nH]c2=O)c1,1.7
CCN(C)S(=O)(=O)N1CCC(c2n[nH]c(=O)n2Cc2ccccc2)CC1,-0.6
COc1ccc(CNC(=O)[C@@H]2C[C@H](NC(=O)C3CCC3)CN2C)cc1OC,4.2
COCCCN(Cc1ccccn1)Cc1coc2ccccc2c1=O,-25.3
COc1ccc(C2Sc3ccccc3N=C3c4ccccc4CCC32)cc1 (stereo not drawn),-65.4
CN1C(=O)C2(CCN(C(=O)c3cscn3)CC2)c2ccccc21,0.0
O=C(O)c1cc(C2CC2)nc2ccc(-c3cccc4c3CCNC4)cc12,1.7
